High-throughput results deposited in PubChem BioAssay by Pan Lab, Icahn School of Medicine at Mount Sinai.
ROC1-CUL1 inh – human ROC1-CUL1 E3 ligase inhibition. AID 1347404. P62877+Q13616. 140,000 compounds, 0.6% hits. inhibition, % at 10 µM. in vitro K48 di-Ub FRET, acceptor:donor ratio, 45 min; in the data active means inhibition above about 25%
Active calls of the source: *. Only a selection was taken, and hits are over-represented in it overall.

SMILES	ROC1-CUL1 inh
CNc1ncc(-c2nc(-c3c(C)ncc4c3CCN(CC3CC3)C4)no2)cn1	1.7
COc1cccc(/C=C2\N=C(SC)SC2=O)c1OCc1ccccc1	-2.7
O=[N+]([O-])c1cc(Cl)cc2c1[nH]c1ccc(Cl)cc12	10.1
CCOc1cccc(CNC(C)(C)CO)c1OCc1ccc(Cl)cc1Cl	-0.5
O=C(NNc1ccc([N+](=O)[O-])cc1[N+](=O)[O-])c1cccc2ccccc12	-9.4
O=C1C=CC2=C(c3ccccc3C(=O)O)C3C=CC(=O)C(Br)C3OC2=C1Br (configuration not stated)	113.3*
COC(=O)c1ccccc1NC(=O)C(Cc1ccccc1)NC(=O)COc1ccccc1 (configuration not stated)	0.2
Cc1nc(C(=O)c2ccccc2)c(C)o1	-1.6
Cc1cccc(N2CCN(C(=O)N=C3CN(CC(C)C)C(=O)c4ccccc43)CC2)c1C	1.2
C=CCSc1ccccc1C(=O)NCC	-3.4
Clc1ccc2c(NCCN3CCN(CCCN4CCN(CCNc5ccnc6cc(Cl)ccc56)CC4)CC3)ccnc2c1	0.1
Cc1ccc(C(C)C)c(OCC(=O)Oc2ccccn2)c1	-5.8
Cc1ccc(/C=C/C(=O)Nc2nc(-c3ccc(C)c(C)c3)cs2)o1	-4.2
CCC(=O)N1CCN(c2nc3c(c(=O)n(C)c(=O)n3C)n2Cc2ccc(C)cc2)CC1	-4.0
CCCCCCCC1=NN2C(=N)/C(=C/c3ccc(-c4cccc(C(=O)O)c4)o3)C(=O)N=C2S1	96.8*
Cc1[nH]n(-c2ccccc2)c(=O)c1C(C[N+](=O)[O-])c1ccc(F)cc1 (configuration not stated)	59.4*
CCOc1ccc(C(=O)Nc2ccc3oc(-c4ccc5ccccc5c4)nc3c2)cc1	-0.2
CC(=O)CSc1nc2c(c(-c3cccs3)c1C#N)CC(C(C)(C)C)CC2 (configuration not stated)	-3.3
Cc1cc(Br)ccc1OCC(=O)NNC(=O)C(c1ccccc1)c1ccccc1	-5.0
COC1(O)C(=O)c2ccccc2C(=O)C1(O)OC (configuration not stated)	82.8*
Cc1[nH]n(-c2ccccc2)c(=O)c1C(c1ccccc1O)c1c(C)[nH]n(-c2ccccc2)c1=O	-6.5
CNC(=O)CSc1nc(-c2ccccc2)cs1	-5.2
Cc1ccc(NC(=O)CSc2nnc(Cc3ccccc3)o2)cc1C	10.9
CCN(CC)c1ccc(/C=C2/C(=O)NN(c3cccc(Br)c3)C2=O)cc1	0.3
Cc1c(NS(C)(=O)=O)cccc1C(=O)Nc1cccc(Cl)c1	1.1
SMILES	ROC1-CUL1 inh
COc1ccc(NC(=S)N2CCc3ccccc3C2)c(OC)c1	6.2
CC(C)C(Nc1ccccc1)c1nnnn1C1CCCCC1 (configuration not stated)	-1.2
CCN1C(=O)S/C(=C/c2ccc(-c3cc(C(=O)O)ccc3C)o2)C1=O	-0.3
Cc1cccc(CS(=O)(=O)N2CCN(c3cccc(Cl)c3)CC2)c1	6.6
Cc1cccc(-c2ncc(CNC3COc4ccccc4C3)cn2)c1 (configuration not stated)	2.2
COc1ccc(-c2nc(=S)c3c(n2-c2ccc(N(C)C)cc2)CCCC3)cc1	1.2
COc1ccc(CCC(=O)Nc2c(C)nn(Cc3cccc4ccccc34)c2C)cc1	-6.3
O=S(=O)(O)c1cccc2cc(O)ccc12	8.6
O=C(CSc1nc2ccccc2c(=O)[nH]1)c1ccc(Cl)cc1	2.2
COc1ccccc1/C=C/C(=O)C1C=C(Br)C=CC(=O)C1=O (configuration not stated)	8.1
Cc1cc(/C=C2\C(=O)NN(c3ccccc3)C2=O)c(C)n1-c1ccc(Cl)c(Cl)c1	-0.5
Cc1ccc(N2NC(=O)/C(=C/c3ccc(F)cc3)C2=O)cc1Cl	50.5*
O=C1NN(c2ccc(I)cc2)C(=O)/C1=C\c1cccc(I)c1	4.1
COc1cccc2c1NC(=O)C(Cl)(Cl)C2=O	-2.5
O=C1NN(c2ccc(Cl)c(Cl)c2)C(=O)/C1=C\c1ccc(-c2ccc(Br)cc2C(=O)O)o1	71.4*
Cc1cc(C(=O)O)ccc1-c1ccc(/C=C2\SC(=O)N(CC(=O)N3CCCC3)C2=O)o1	10.4
O=c1cc(Oc2c(Cl)cccc2Cl)c2ccccc2o1	-1.2
O=C(Cn1nnc2sc3c(c2c1=O)CCCC3)N1CCCCC1	1.2
O=C(/C=C/c1ccco1)Nc1ccc2oc(-c3cccnc3)nc2c1	54.0*
Cc1ccccc1OCC(=O)NNc1ccc([N+](=O)[O-])cc1[N+](=O)[O-]	35.9*
Cc1ccc(N2CC(C(=O)N3CCOCC3)CC2=O)c(C)c1 (configuration not stated)	-8.5
COc1ccc(Cc2nnc(NS(=O)(=O)Cc3ccccc3)s2)cc1OC	-2.3
CCOc1ccc(CCNC(=O)c2nn(C)c3c2CSc2ccccc2-3)cc1	-3.0
CN1CCN(C(=O)CSc2nc3ccc(NC(=O)c4ccc(F)cc4)cc3s2)CC1	-3.4
CSC1=N/C(=C\c2ccc(OC3CCCC3)cc2)C(=O)S1	4.8
SMILES	ROC1-CUL1 inh
Cc1ccc(NC(=O)CN2C(=O)S/C(=C\c3cccn3-c3cccc(C(=O)O)c3)C2=O)c(C)c1	72.3*
CCOC(=O)C1CCCCN1C(=O)CC1(c2cccc(C(F)(F)F)c2)CC(=O)N(C2CC2)C1=O (configuration not stated)	9.5
CCCC(=O)Nc1ccc(F)c(Cl)c1	-1.0
Oc1c(-c2ccc(Br)cc2)c2nc3ccccc3nc2c2ccccc12	-4.8
O=C1C(=O)N(c2nnc(SCc3ccc(F)cc3)s2)C(c2cccc(Oc3ccccc3)c2)C1C(=O)c1cc2ccccc2o1 (configuration not stated)	40.5*
CC(C)N1C(=O)C(C=Nc2cc(Cl)c(Cl)cc2Cl)C(=O)N(Cc2ccco2)C1=O (configuration not stated)	4.0
Cc1nc(NCCSc2cn[nH]n2)cc(C2CCNCC2)n1	-4.7
Cc1ccc(N2NC(=O)/C(=C/c3ccc(N(C)CCC(C)C)cc3)C2=O)cc1C	17.3
Nc1cc(S(=O)(=O)O)c(N)c2ccc(S(=O)(=O)O)cc12	100.8*
Cc1ccc(/C=C2/C(=O)NN(c3cccc(C(F)(F)F)c3)C2=O)o1	8.6
O=C(COc1ccc(Cl)cc1Br)Nc1nccs1	-0.2
Cc1csc2[nH]c(-c3ccccc3)c[n+]12	-5.6
COc1ccc(/C=C2\C(=O)N(Cc3ccco3)C(=O)N(C(C)C)C2=O)c(OC)c1	101.1*
O=C1c2ccccc2C(=O)C1(O)O	46.2*
Cc1ccc(C(C2C(=O)CC(C)(C)CC2=O)C2C(=O)CC(C)(C)CC2=O)cc1	-1.9
CCOC(=O)C(NC(=O)c1cccc(Cl)c1)(Nc1ccccc1Cl)C(F)(F)F (configuration not stated)	9.8
Fc1cccc(C2Nc3cccc4cccc(c34)N2)c1	-5.2
O=C1C2ON(c3ccccc3)C(/C=C/c3ccccc3)C2C(=O)N1c1ccc(Br)cc1 (configuration not stated)	-1.4
O=c1c(Cc2ccccc2)c([O-])[n+](-c2ccccc2)c2ccc(Cl)nn12	-4.3
COc1ccc(CNC(=O)CCN2Cc3ccccc3OC(c3ccccc3F)C2)cc1OC (configuration not stated)	-0.9
COc1cc(/C=C2/C(=O)NN(c3ccc(C)c(C)c3)C2=O)cc(Br)c1OC(C)=O	30.6*
CC(=O)c1sc(N2C(=O)C(=O)C(C(=O)c3cc4ccccc4o3)C2c2ccc(F)cc2)nc1C (configuration not stated)	-0.7
CC(=O)N1c2ccccc2CCc2c1cc([N+](=O)[O-])cc2[N+](=O)[O-]	5.3
COc1ccccc1OCCNC(=O)c1ccc2c(c1)OCO2	-1.5
